# Screens deposited in PubChem by Paczesny and Yang Labs, IUPUI and University of Michigan.
# Many of the other results were omitted from the sample, so hits are more common in it than they were.
# ST2 inh: inhibitors of human ST2 (IL1RL1) binding to IL-33; Q01638; AlphaLISA ST2-Fc/biotin-IL-33 interaction, 1 h; inhibition, % for hits at 17 µM; 78,000 compounds, 2.3% hits; in the data active means inhibition above about 30%
# The depositor's hits bear a star; i = inactive.
SMILES,ST2 inh
O=C(Nc1nc(-c2ccccc2)cs1)c1ccccc1,i
CN(C)CCNC(=O)C1(O)c2ccccc2NC(=O)N1c1ccccc1 (centres undefined),i
O=C(O)/C=C1\NC(=O)c2ccccc21,i
COC(=O)c1c(NC(=O)c2sc3ccccc3c2Cl)sc2c1CCN(C)C2,37.0%*
CCOC(=O)N1CCN(Cc2ccccc2Br)CC1,i
Cc1cc(Cl)ccc1N1C(=O)C(N2C(=O)c3ccc([N+](=O)[O-])cc3C2=O)C1c1cccs1 (centres undefined),39.0%*
NS(=O)(=O)c1ccc(NC(=O)COc2ccccc2)cc1,i
CC1=NN(c2ccccc2)C(=O)/C1=C\c1ccc(OCc2ccccc2)cc1,32.0%*
COC(=O)c1cccc(NC(=S)N[C@H]2CO[C@H]3[C@@H]2OC[C@@H]3n2nnnc2Oc2cccc(N(C)C)c2)c1,i
COc1ccc2cc(C(=O)NC(C)=O)c(=Nc3ccc(F)cc3)oc2c1,i
Cc1cc(OC(C)C)nc(-c2ccccc2O)n1,i
O=C(O)c1cccc(NC2=CC(=NS(=O)(=O)c3ccc(F)cc3)c3ccccc3C2=O)c1,45.0%*
CNc1nc2c(C)cccn2c(=O)c1C=Nc1ccc(Cl)cc1,i
CCSc1nc2c(c(=O)[nH]1)C(c1cccc(OC)c1)C1=C(CCCC1=O)N2 (centres undefined),i
Cn1c(=O)c2c(nc(OCCc3ccccc3)n2Cc2ccccc2F)n(C)c1=O,30.0%*
C=CCn1c(O)c(C2=c3cc(Br)ccc3=NC2=O)c2ccccc21,37.0%*
Cc1ccc(S(N)(=O)=O)cc1NS(=O)(=O)c1ccc(Cl)cc1,i
COc1cc(C)c2c(OC)c(C)c(=O)oc2c1OC,i
O=C(Nc1nc(-c2ccc(F)c(F)c2)cs1)c1ccc(F)cc1,i
CCOc1cc(OCC)cc(C(=O)Nc2cccc(-c3nc4ncccc4o3)c2)c1,i
CC(C)c1ccc(C(=O)Nc2cccc(-c3nc4ncccc4o3)c2)cc1,i
CS(=O)(=O)Nc1ccc(-c2ccnc3[nH]ccc23)cn1,i
COC(=O)[C@@H]1Cc2ncn(Cc3ccc(Cl)cc3)c2CN1Cc1ccc(CO)o1,i
COc1ccc(C(Nc2cc(C)ccn2)c2ccc3ccc(C)nc3c2O)cc1OC (centres undefined),i
Cc1nc2sc(C(c3ccccc3)N3CCc4ccccc4C3)c(O)n2n1 (centres undefined),i
SMILES,ST2 inh
O=C(CSc1n[nH]c(-c2ccco2)n1)c1ccc(F)cc1,i
Cc1cccc(OC2CCS(=O)(=O)C2)c1 (centres undefined),i
COc1coc(CN2CCCC(C(=O)c3ccc4ccccc4c3)C2)cc1=O (centres undefined),i
CCOC(=O)C1C(=O)C=C(c2cccs2)CC1c1cccc(OC)c1OC (centres undefined),i
CC1CCCC(NC(=O)C2(C)CCC(=O)N2CCN2CCOCC2)C1C (centres undefined),i
Cc1cccc(N=Cc2nc(-c3ccc(Cl)cc3)oc2O)c1,i
COc1ccc(Cl)cc1N1C(=O)c2c(C)nc3ccccc3c2C1=O,31.0%*
N#C/C(=C/C=C/c1ccccc1)c1nc(-c2ccc(F)cc2)cs1,40.0%*
CCOC(=O)C1=C(CN(CC)CC)N(C)C(=O)NC1c1ccccc1 (centres undefined),i
Cc1ccc(C2CC(c3ccc(F)cc3)n3nc(N)nc3N2)cc1 (centres undefined),i
Nc1nc(COc2ccccc2Cl)nc(N2CCOCC2)n1,i
CN(CCc1ccccn1)Cc1cccc(F)c1,i
COc1ccc(C2=C/C(=C\c3ccc(C)o3)C(=O)O2)cc1,i
Nc1ccc(Cl)c(NC(=O)CC(=O)c2ccccc2)c1,i
COc1ccc(NC(=O)c2ccc(Br)cc2)c([N+](=O)[O-])c1,i
COc1ccc(S(=O)(=O)Nc2ccc3n(c2=O)C[C@H]2C[C@@H]3CN(C(=O)c3cccnc3)C2)cc1,i
O=C(/C=C/c1cccnc1)N1CCC2(CCCN(Cc3ccccc3F)C2)C1 (centres undefined),i
O=C1c2cccc3cccc(c23)C(=O)N1CCNCCO,i
CCOc1ccc(OCC)c(S(=O)(=O)N2CCN(c3nc(C)cc(Nc4ccc(OC)cc4)n3)CC2)c1,i
Cc1nnc(SCc2nc(-c3ccccc3)oc2CSc2nnc(C)c(=O)[nH]2)[nH]c1=O,i
Brc1cnc2nc(COc3ccccc3)[nH]c2c1,35.0%*
CN(Cc1ccccc1)c1ncccc1CNC(=O)C1(C)CCCO1 (centres undefined),35.0%*
Cc1ccc2nc(-c3c[nH]c4ccccc34)c(NC3CCCC3)n2c1,i
Cc1ccc(-n2c(SCC(=O)Nc3cccc(C(F)(F)F)c3)nc3c(c2=O)SCC3)cc1,i
COc1cccc(OC)c1C(=O)NCc1nc2cccnc2n1Cc1ccc(C)cc1,i
COc1ccc(CNC(=O)[C@@H](C)[C@@H]2CCc3c(C)cc(OCCN4CCOCC4)c(C)c3C2)cc1,i
O=C(O)CCC(=O)Nc1ccc(-c2nc3ccc(Cl)cc3o2)cc1,i
CC(=O)N(CN1C(=O)c2ccccc2C1=O)c1cc(C)ccc1C,i
O=C1C=CC(=NOS(=O)(=O)c2ccc(Cl)cc2)C=C1,48.0%*
COc1ccc2cc3cc(C(=O)NCCCN4CCN(C)CC4)oc3nc2c1,i
